Rows were chosen to be rich in hits. Some 2.1% of all compounds tested hit in one or more screens of this group.
BaF3 parental – counter-screen for JAK2V617F inhibitors: parental Ba/F3 viability inhibitors; CellTiter-Glo ATP luminescence; inhibition, % at 5.6 µM; actives 1.1% (n = 220,000); AID 1486;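 active = inhibition above a per-campaign cutoff, the mean inhibition of all tested compounds plus 3 SD, cut at about 27% in these data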
APP transl inh – APP translation inhibition. SH-SY5Y APP 5'UTR-luciferase reporter, luminescence. inhibition, % at 2 µM. actives 0.82% (n = 190,000). AID 1285;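 active = inhibition above a set limit, derived from the sample mean plus 3 SD, cut at about 45% in these data; inconclusive = one replicate passes the limit while the other fails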
IEC-6 tox-1 – kills IEC-6 intestinal cells in KLF5 counter-screen | IEC-6 cytotoxicity, luminescence viability | inhibition, % at 5 µM | actives 0.78% (n = 290,000) | AID 1825
aSyn 5UTR inh – MLPCN primary screen, SNCA 5' untranslated region. alpha-synuclein 5'UTR reporter, inhibitor activity. inhibition, % (tested at 7.5 µM). actives 0.82% (n = 300,000). AID 1813; in the data active = inhibition above about 60%; inconclusive = no clear call, values can overlap the other calls;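 also: H4 neuroglioblastoma cells stably carrying SNCA 5'UTR luciferase fusion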
KLF5 inhibitor – inhibitors of KLF5 expression. DLD-1 KLF5 promoter-luciferase reporter, luminescence. inhibition, % at 5 µM. actives 0.23% (n = 290,000);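 active = inhibition above a per-plate limit of that plate's mean compound inhibition plus 3 SD, cut at about 60% in these data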;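 also: higher means less KLF5 promoter-driven luciferase light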
Ba/F3 V617F tox – reduce viability of Ba/F3 cells dependent on JAK2V617F. actives 1.1% (n = 220,000). Ba/F3 EpoR-JAK2V617F viability, ATP luminescence. inhibition, % at 5.6 µM. AID 1446;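 active = inhibition above the campaign mean plus 3 SD over all tested compounds, cut at about 24% in these data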;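 also: cytokine-independent growth of Ba/F3 cells driven by EpoR plus mutant JAK2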
KLF5 confirm – KLF5 inhibition, confirmation assay; inhibition, % at 4 µM; DLD-1 KLF5 promoter firefly luciferase reporter, luminescence; shares compounds with KLF5 inhibitor; actives 79% (n = 610);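 active = inhibition above a set limit taken from the earlier primary screen, cut at about 63% in these data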
IEC-6 tox-2 – kills rat IEC-6 cells in KLF5 counter-screen; shares compounds with KLF5 inhibitor; IEC-6 rat intestinal cells, viability luminescence; inhibition, % at 4 µM; actives 56% (n = 610); in the data active = inhibition above about 23%;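 also: cells exposed to compounds for 48 hours before viability read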
IEC-6 cytotox cf – confirmation of cytotoxic compounds in rat IEC-6 intestinal epithelial cells; shares compounds with IEC-6 tox-1; inhibition, % at 5 µM; actives 63% (n = 1,900); IEC-6 rat intestinal epithelial viability, luminescence
Large screens that a line does not name were inactive (follow-up assays come after a bar, where shown). Rule as the data show it, unless noted: active = inhibition above about 22%; inactive = the rest.

COc1ccc(OC)c(Nc2cc(-c3ccccc3)nc(N)n2)c1	BaF3 parental 76, APP transl inh 94, IEC-6 tox-1 89, aSyn 5UTR inh 68, KLF5 inhibitor 65, Ba/F3 V617F tox 83 | KLF5 confirm 71 | IEC-6 tox-2 58 | IEC-6 cytotox cf 57
CCOC(=O)C(C)Oc1cccc2c(=O)n(CC(=O)NCc3ccccc3)ccc12 (centres undefined)	BaF3 parental 76, IEC-6 tox-1 82, aSyn 5UTR inh 73, KLF5 inhibitor 63, Ba/F3 V617F tox 73 (no result: APP transl inh) | KLF5 confirm 84 | IEC-6 tox-2 58 | IEC-6 cytotox cf 58
Cc1noc(C)c1COc1ccc(CC(=O)NCCc2ccccn2)cc1	none (no result: BaF3 parental, APP transl inh, Ba/F3 V617F tox)
Cc1nn(Cc2ccccc2)c(Cl)c1C(=O)NCc1ccco1	none
Cc1ccc(S(=O)(=O)N2CCCC(C(=O)NCCc3ccc(S(N)(=O)=O)cc3)C2)cc1 (centres undefined)	none (no result: BaF3 parental, APP transl inh, Ba/F3 V617F tox)
COc1ccc(CCNc2nnc(Sc3nnnn3-c3ccccc3)s2)cc1OC	BaF3 parental 96, APP transl inh 94, IEC-6 tox-1 93, aSyn 5UTR inh 120, KLF5 inhibitor 65, Ba/F3 V617F tox 93 | KLF5 confirm 80 | IEC-6 tox-2 70 | IEC-6 cytotox cf 77
COc1ccc2[nH]c3c4c(ccc3c2c1)C(=O)C=CC4=O	IEC-6 tox-1 57, Ba/F3 V617F tox 46 (no result: APP transl inh, aSyn 5UTR inh) | IEC-6 cytotox cf inactive
CC[n+]1c(/C=C2\Sc3ccccc3N2C)ccc2cccc(C)c21	BaF3 parental 104, APP transl inh 52, IEC-6 tox-1 71, aSyn 5UTR inh 116, KLF5 inhibitor 68, Ba/F3 V617F tox 102 | KLF5 confirm 115 | IEC-6 tox-2 55 | IEC-6 cytotox cf 64
CC12CCC(=O)N1C(C(=O)Nc1ccc(SC(F)F)cc1)CS2 (centres undefined)	none (no result: BaF3 parental, APP transl inh, IEC-6 tox-1, KLF5 inhibitor, Ba/F3 V617F tox)
O=C(CNC(=O)c1ccco1)N=Nc1c(O)n(CCc2ccccc2)c2ccccc12	BaF3 parental 68, IEC-6 tox-1 85, KLF5 inhibitor 71, Ba/F3 V617F tox 74 (no result: APP transl inh) | KLF5 confirm 83 | IEC-6 tox-2 72 | IEC-6 cytotox cf 67
CN(C)c1ccc(C(=O)c2ccc(N(C)C)c3ccccc23)cc1	BaF3 parental 94, APP transl inh 95, IEC-6 tox-1 97, aSyn 5UTR inh 89, KLF5 inhibitor 80, Ba/F3 V617F tox 94 | KLF5 confirm 92 | IEC-6 tox-2 85 | IEC-6 cytotox cf 84
O=C(COC(=O)Cc1ccccc1F)NNC(=O)c1ccc([N+](=O)[O-])cc1	none (no result: BaF3 parental, APP transl inh, IEC-6 tox-1, KLF5 inhibitor, Ba/F3 V617F tox)
Cc1cc(/C=N/Nc2nc(N)ncc2[N+](=O)[O-])c(C)n1-c1ccccc1F	aSyn 5UTR inh 73, KLF5 inhibitor 78 (no result: APP transl inh) | KLF5 confirm 94 | IEC-6 tox-2 inactive
COc1ccc(C(C)NC(=O)CC23CC4CC(CC(C4)C2)C3)cc1 (centres undefined)	none (no result: BaF3 parental, APP transl inh, Ba/F3 V617F tox)
CC(=O)N1CCN(S(=O)(=O)c2cccc(C(=O)Nc3cc(C(F)(F)F)ccc3N3CCOCC3)c2)CC1	none (no result: BaF3 parental, APP transl inh, Ba/F3 V617F tox)
CC(=O)Nc1ccc(NC(=O)C(=O)NCC(c2ccco2)N2CCc3ccccc32)cc1 (centres undefined)	none (no result: BaF3 parental, APP transl inh, IEC-6 tox-1, KLF5 inhibitor, Ba/F3 V617F tox)
CCOc1ccc(NC(=O)c2cc(OC)nc3ccccc23)cc1	IEC-6 tox-1 88, aSyn 5UTR inh 83, KLF5 inhibitor 66 (no result: BaF3 parental, APP transl inh, Ba/F3 V617F tox) | KLF5 confirm 82 | IEC-6 tox-2 63 | IEC-6 cytotox cf 53
CCOC(=O)N1CCC(NC(=O)c2ccc3c(c2)N=C(C)c2c(C)ccc(C)c2S3)CC1	IEC-6 tox-1 87, KLF5 inhibitor 71 (no result: BaF3 parental, APP transl inh, Ba/F3 V617F tox) | KLF5 confirm 87 | IEC-6 tox-2 61 | IEC-6 cytotox cf 67
CC(C)Oc1ccccc1C1CC(=O)Nc2cc3c(cc21)OCCO3 (centres undefined)	BaF3 parental 78, APP transl inh 95, IEC-6 tox-1 88, aSyn 5UTR inh 73, KLF5 inhibitor 80, Ba/F3 V617F tox 74 | KLF5 confirm 98 | IEC-6 tox-2 90 | IEC-6 cytotox cf 56
O=C(Cc1ccc(N2CCNC2=O)cc1)N1CCCC(Nc2cccc(F)c2)C1 (centres undefined)	IEC-6 tox-1 71, aSyn 5UTR inh 64, KLF5 inhibitor 70 (no result: BaF3 parental, APP transl inh, Ba/F3 V617F tox) | KLF5 confirm 71 | IEC-6 tox-2 47 | IEC-6 cytotox cf 56
Oc1ccc(N=Nc2ccccc2C(F)(F)F)c2cccnc12	IEC-6 tox-1 45, aSyn 5UTR inh 72, KLF5 inhibitor 63 (no result: BaF3 parental, APP transl inh, Ba/F3 V617F tox) | KLF5 confirm 86 | IEC-6 tox-2 inactive | IEC-6 cytotox cf inactive
C/C(=N\NC(=O)c1c(C)nc2ccccn12)c1ccc(O)cc1O	IEC-6 tox-1 28, aSyn 5UTR inh 84, KLF5 inhibitor 69 (no result: BaF3 parental, APP transl inh, Ba/F3 V617F tox) | KLF5 confirm 84 | IEC-6 tox-2 39 | IEC-6 cytotox cf 36
COc1cc(/C=N/NS(=O)(=O)c2ccc(C)cc2)ccc1OCc1ccc(C(=O)O)cc1	aSyn 5UTR inh 84, KLF5 inhibitor 78 | KLF5 confirm inactive | IEC-6 tox-2 inactive
CCN1/C(=C/c2sc(-c3ccccc3C)c[n+]2C)Sc2ccccc21	BaF3 parental 80, IEC-6 tox-1 34, aSyn 5UTR inh 94, KLF5 inhibitor 63, Ba/F3 V617F tox 100 | KLF5 confirm inactive | IEC-6 tox-2 inactive | IEC-6 cytotox cf 39
COc1ccccc1CN1CCN(S(=O)(=O)c2ccc(C)cc2)CC1	none (no result: BaF3 parental, APP transl inh, IEC-6 tox-1, KLF5 inhibitor, Ba/F3 V617F tox)
COc1cc(OC)c2cc[nH]c2c1	none
CN1CCc2c(sc(NC(=O)Cc3ccccc3)c2C(N)=O)C1	none (no result: BaF3 parental, APP transl inh, Ba/F3 V617F tox)
Brc1ccc(-c2nnc3sc(CN4CCC5(CC4)OCCO5)cn23)cc1	none
COc1cc(OC)c2cc(C(=O)N/N=C/c3ccccc3O)[nH]c2c1	KLF5 inhibitor 84 (no result: BaF3 parental, APP transl inh, Ba/F3 V617F tox) | KLF5 confirm inactive | IEC-6 tox-2 inactive
C=CCSc1nc(-c2ccc(OC)cc2)c(C#N)c(=O)n1CC=C	none
Clc1ccc2nc(SCc3nnc(-c4ccccc4)o3)[nH]c2c1	none
C#Cc1ccc([C@@H]2C=C(C(=O)N3CCN(Cc4ccccc4)CC3)O[C@H](OCCCCO)C2)cc1	BaF3 parental 88, aSyn 5UTR inh 99, KLF5 inhibitor 66, Ba/F3 V617F tox 94 | KLF5 confirm 73 | IEC-6 tox-2 inactive
COc1ccc(NC(=O)Cc2ccccc2)cn1	none
O=c1[nH]cnc(O)c1N=Nc1ccccc1	none (no result: BaF3 parental, APP transl inh, Ba/F3 V617F tox)
CC1=Nc2ccccc2/C1=C\c1sc(Nc2ccc(C)cc2)nc1O	BaF3 parental 75, APP transl inh 96, IEC-6 tox-1 79, KLF5 inhibitor 66, Ba/F3 V617F tox 76 | KLF5 confirm 85 | IEC-6 tox-2 58 | IEC-6 cytotox cf 54
COCCCNC(=O)C(C)N1c2cccc3cccc(c23)S1(=O)=O (centres undefined)	none (no result: BaF3 parental, APP transl inh, Ba/F3 V617F tox)

Screens as filed in PubChem.
